Only some compounds are listed: those with a hit (about 1% of all), similar ones and a draw of the others.
Cdc25B inh: inhibitors of human Cdc25B phosphatase | P30305 | recombinant Cdc25B, OMFP fluorescence Ex485/Em525 | inhibition, %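 (compounds tested at 10 µM final in the well)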 | actives 0.1% (n = 65,000) | AID 368; in the data active = inhibition above about 50%
JNK3 blocker: blocks human JNK3 kinase activity. P53779. purified JNK3 kinase activity, HTS. inhibition, % at 8 µM. actives 0.61% (n = 60,000). AID 746; in the data active = inhibition above about 17%;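 also: 0% = DMSO and 100% = reference inhibitor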
Target sequence (P53779 whole entry, looked up): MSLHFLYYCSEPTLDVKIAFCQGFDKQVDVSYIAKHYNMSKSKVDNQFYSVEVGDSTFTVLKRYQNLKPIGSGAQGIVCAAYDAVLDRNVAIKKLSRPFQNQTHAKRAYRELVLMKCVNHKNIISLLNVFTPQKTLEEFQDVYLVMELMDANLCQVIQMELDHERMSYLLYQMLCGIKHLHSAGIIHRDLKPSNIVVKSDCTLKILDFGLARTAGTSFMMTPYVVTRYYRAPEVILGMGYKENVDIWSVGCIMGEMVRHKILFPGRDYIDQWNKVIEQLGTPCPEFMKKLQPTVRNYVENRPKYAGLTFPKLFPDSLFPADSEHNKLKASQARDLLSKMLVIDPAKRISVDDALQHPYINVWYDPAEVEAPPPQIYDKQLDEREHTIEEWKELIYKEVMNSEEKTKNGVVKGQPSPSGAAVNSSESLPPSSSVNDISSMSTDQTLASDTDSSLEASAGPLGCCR
Hsp90 block: displaces geldanamycin probe from tumor Hsp90 | P07900 | inhibition, % at 30 µM | AID 429 | actives 0.35% (n = 64,000) | NCI-N417 lysate Hsp90, Cy3B-geldanamycin FP displacement;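 active = inhibition above 50%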;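 also: 0% = tracer plus lysate wells and 100% = tracer alone without lysate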
ROCK2 blocker: inhibitors of human Rho kinase 2. purified ROCK2, Kinase-Glo ATP depletion luminescence. inhibition, % at 6 µM. actives 0.35% (n = 60,000);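 active = inhibition above the screen-wide mean inhibition plus 3 SD, cut at about 18% in these data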;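 also: plate controls were DMSO wells for no effect and Y-27632 control wells after no-enzyme background subtraction for full effect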
DUSP1 inh: human dual specificity phosphatase 1 inhibition; inhibition, %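 (compounds tested at a single concentration somewhere between 10 and 100 µM)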; actives 0.15% (n = 65,000); P28562; recombinant MKP-1, OMFP hydrolysis fluorescence;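 active = inhibition above about 50%, limit read from the data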;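 also: 0% = DMSO max control wells and 100% = wells with enzyme stopped by NaOH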
PKA inh: PKA (human) kinase inhibition; P17612; PKA Kemptide phosphorylation, Kinase-Glo ATP luminescence; inhibition, % at 6 µM; actives 0.1% (n = 65,000);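 active = inhibition above the screen-wide mean inhibition plus 3 SD, cut at about 21% in these data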
Redox 05 DTT: redox cycling H2O2 generation, Cdc25B counter-screen | shares compounds with Cdc25B inh | cell-free redox cycling H2O2 generation, 0.5 mM DTT | EC50, µM | actives 50% (n = 30) | AID 682; in the data active = EC50 below about 30 µM
Redox H2O2 1DTT: generates H2O2 by redox cycling in 1 mM DTT. shares compounds with Cdc25B inh. cell-free redox cycling H2O2 generation. EC50, µM. 30 tested, under 10 active. AID 683; in the data active = EC50 below about 50 µM
Redox H2O2: redox cycling H2O2 generation, MKP probe counter-screen; 60 tested, under 10 active; shares compounds with DUSP1 inh; AID 672; DTT, phenol red/HRP; EC50, µM; call rule not given here
Numbers without * were called inactive; / = no result shown.

SMILES	Cdc25B inh	JNK3 blocker	Hsp90 block	ROCK2 blocker	DUSP1 inh	PKA inh	others
NC1CCc2cc(O)c(O)cc2C1 (stereo not given)	/	/	53*	/	/	/
C[C@H]1CCC[C@H](O)CCCCCc2cc(O)cc(O)c2C(=O)O1	-10	3	87*	4	10	3
Cn1c(=O)n(CC(=O)N2CCC3(CC2)OCCO3)c(=O)c2ccccc21	2	2	0	0	-4	2
CN(N=O)c1cc(O)ccc1O	/	/	99*	/	/	/
C=CCN1C[C@@H](C)N([C@H](c2ccc(C(=O)N(CC)CC)cc2)c2cccc(OC)c2)C[C@@H]1C	/	/	-2	/	/	/
CC(=O)OCC1=C(C(=O)[O-])N2C(=O)[C@@H](NC(=O)CCC[C@@H](N)C(=O)[O-])[C@H]2SC1.[Zn+2]	/	/	-1	/	/	/
CCCCNC(=O)c1c(N)n(CCCOC)c2nc3ccccc3nc12	-3	/	-3	/	37	-3	Redox H2O2=>50
O/N=C/c1c[nH]c2ccccc12	-7	5	-11	82*	0	64*
COc1ccc(C2=NCC(=O)N(CC(=O)NCc3ccco3)c3sc4c(c32)CCCC4)cc1OC	56*	6	0	6	2	12
NC1CC1c1ccccc1 (stereo not given)	/	/	0	/	/	/
NC(Cn1oc(=O)[nH]c1=O)C(=O)O (stereo not given)	/	/	41	/	/	/
CCn1nc(-c2ccccc2)nc2c(=O)n(C)c(=O)nc1-2	101*	55*	89*	72*	98*	4	Redox 05 DTT=0.73*;Redox H2O2 1DTT=1.6*;Redox H2O2=14*
O=C(CCCCCn1c(=S)[nH]c2ccccc2c1=O)N1CCC2(CC1)OCCO2	-6	28*	-3	-12	11	-2
O=C(CN1C(=O)CN=C(c2ccccc2)c2ccccc21)NCc1ccco1	15	-4	-3	-3	0	-5
Nc1ncnc2c1ncn2[C@@H]1O[C@H](COP(=O)(O)CP(=O)(O)OP(=O)(O)O)[C@H](O)C1O (stereo not given in full)	/	/	1	/	/	/
